Source: PubChem BioAssay (Tox21)
Results filed as inconclusive are left out. A call without a number means that no potency is given here. Active and inactive are the calls of the source. Unless noted, the call rests on the fitted dose curve.

Assays:
[1] = Nuclear factor erythroid 2-related factor 2/antioxidant responsive element (Nrf2/ARE) small molecule agonists: qHTS cell viability counter screen in human keratinocytes (AID 1919968; active means well fitted curve in the direction sought with a large enough effect in the repeat runs; an effect the other way counts as inactive or inconclusive; further: nearly all actives have a fitted effect of over 55% in size)
Procedure, shortened: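 Measured as CellTiter-Fluor fluorescence, this readout tracks cytotoxicity in the same wells as the ARE-luciferase screen. HaCaT reporter cells (1,500/well) received compounds after a 5 h pre-incubation and were exposed for 23 h.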

[2] = Nuclear factor erythroid 2-related factor 2/antioxidant responsive element (Nrf2/ARE) small molecule agonists: luciferase reporter gene qHTS assay in human keratinocytes (AID 1919969); further: nearly all actives have a fitted effect of over 35% in size; further: potency means the concentration at half of the fitted maximal effect
[3] = molecular target: Gonadotropin-releasing hormone receptor (Homo sapiens) (UniProt P30968); experiment: Human gonadotropin-releasing hormone receptor (GnRHR) small molecule agonists, calcium flux assay in GnRHR-HEK293 cells (AID 1920063); further: nearly all actives have a fitted effect of over 35% in size
Procedure, shortened: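 Fluorescence kinetics (480 nm excitation, 540 nm emission; 3 min, 1 s steps) report calcium mobilisation in human GnRHR-HEK293 cells in agonist mode. Dye incubation: 1 h, 37 C.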

[4] = molecular target: KiSS-1 receptor (Homo sapiens) (UniProt Q969F8); experiment: Human kisspeptin (KISS1R) small molecule agonists, calcium flux assay in KISS1R-HEK293 cells (AID 1920064; active means well fitted curve in the direction sought with a large enough effect in the repeat runs; an effect the other way counts as inactive or inconclusive)
Procedure, shortened: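 Measures KISS1R agonism through calcium-sensitive dye fluorescence in stably transfected HEK293 cells, read for 3 min after pin-tool compound delivery; 15-point titrations in triplicate.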

[5] = G protein-coupled receptor (GPCR) small molecule agonists, calcium flux assay: HEK293 wild type cell line counter screen (AID 1920065)
Procedure, shortened: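 Readout: fluorescence at 480 nm excitation/540 nm emission, sampled at 1 s intervals for 3 min. Cells had been cultured 18 h, then dye-loaded 1 h at 37 C before compound or ATP addition.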

[6] = p53 small molecule agonists, cell-based qHTS assay with human liver microsomes: qHTS cell viability counter screen (AID 1963579); further: nearly all actives have a fitted effect of over 45% in size
Procedure, shortened: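 Metabolically activated exposure: compounds, human liver microsomes and NADPH (0.5 mg/mL final apiece) were added to p53RE-bla cells seeded 5 h earlier, left 16 h at 37 C, and then assessed for viability by CellTiter-Glo luminescence.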

[7] = p53 small molecule agonists, cell-based qHTS assay with rat liver microsomes: qHTS cell viability counter screen (AID 1963580); further: nearly all actives have a fitted effect of over 45% in size
Procedure, shortened: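 HCT-116 p53RE-bla, 4,000 cells/well, 5 h pre-incubation; cpd + rat liver microsomes 0.5 mg/mL + NADPH 0.5 mg/mL (final); 16 h, 37 C; CellTiter-Glo, 30 min RT; luminescence.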

[8] = p53 small molecule agonists, cell-based qHTS assay: qHTS cell viability counter screen (AID 1963581); further: nearly all actives have a fitted effect of over 45% in size
Procedure, shortened: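 In the same plates used for the p53 bla reporter, HCT-116 cells given compounds for 16 h at 37 C received CellTiter-Glo; luminescence was recorded 30 min later at room temperature.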

[9] = molecular target: 5-hydroxytryptamine receptor 2A (Homo sapiens) (UniProt P28223); experiment: 5-hydroxytryptamine receptor 2A (HTR2A) small molecule antagonists, cell-based qHTS assay (AID 1963586); further: nearly all actives have a fitted effect of over 45% in size; further: potency means the concentration at half of the fitted maximal effect
Procedure, shortened: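 Antagonist-mode intracellular calcium assay: DOI (4 nM) added after 5 min compound pre-incubation at room temperature to dye-loaded HTR2A-CHO cells. Fluorescence followed for 3 min, sampled every second.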

[10] = molecular target: 5-hydroxytryptamine receptor 2A (Homo sapiens) (UniProt P28223); experiment: 5-hydroxytryptamine receptor 2A (HTR2A) small molecule agonists, cell-based qHTS assay (AID 1963587); further: nearly all actives have a fitted effect of over 30% in size; further: potency means the concentration at half of the fitted maximal effect
Procedure, shortened: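 Kinetic calcium-flux fluorescence (2 min, 1 sec intervals) after compound addition in agonist mode. HTR2A-CHO cells were cultured 18 h, then dye-loaded 1 h at 37 C.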

[11] = molecular target: Muscarinic acetylcholine receptor M1 (Homo sapiens) (UniProt P11229); experiment: Cholinergic receptor muscarinic 1 (CHRM1) small molecule antagonists, cell-based qHTS assay (AID 1963588); further: nearly all actives have a fitted effect of over 40% in size
Procedure, shortened: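 CHRM1-CHO calcium-flux assay, antagonist mode. Cells were seeded 18 h, dye-loaded 1 h at 37 C and given compound for 5 min at RT, then acetylcholine was added at 50nM. FDSS fluorescence was read 3 min; 15 concentrations, three runs.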

[12] = molecular target: Muscarinic acetylcholine receptor M1 (Homo sapiens) (UniProt P11229); experiment: Cholinergic receptor muscarinic 1 (CHRM1) small molecule agonists, cell-based qHTS assay (AID 1963589); further: nearly all actives have a fitted effect of over 35% in size
Procedure, shortened: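 Each compound was tested at 15 concentrations across three independent runs on dye-loaded CHO cells stably expressing human CHRM1, reading intracellular calcium fluorescence kinetically at 1 sec intervals.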

[13] = cAMP Responsive Elements (CRE) small molecule agonists, cell-based qHTS assay (AID 1963590)
Procedure, shortened: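 Cell line: CRE-bla HEK 293T; medium DMEM/10% dialyzed FBS/0.1 mM NEAA/1 mM pyruvate/25 mM HEPES; 3 h compound exposure; beta-lactamase FRET readout after 2 h substrate loading at RT.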

[14] = cAMP Responsive Elements (CRE) small molecule antagonists, cell-based qHTS assay (AID 1963591; active means well fitted inhibition curve with a large enough effect in the signal ratio in the repeat runs, not every such curve was filed as active; the % refers to the signal ratio)
Procedure, shortened: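 Inhibition of NKH477-driven (0.25 uM final) CRE-beta-lactamase signal in HEK293T cells, 3 h compound exposure at 37 °C, detected by FRET substrate fluorescence.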

[15] = molecular target: Beta-2 adrenergic receptor (Homo sapiens) (UniProt P07550); experiment: Adrenergic beta2 receptor (ADRB2) small molecule antagonists, cell-based qHTS assay (AID 1963592); further: series mostly up to about 92 µM; nearly all actives have a fitted effect of over 50% in size
Procedure, shortened: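 Cells (CHO, stable ADRB2 overexpression) incubated 18-20hr at 37C; compounds added from DMSO; agonist mix (1nM isoproterenol, 100uM IBMX, 25uM Ro-20-1724) added; 0.5hr RT; d2-cAMP and anti-cAMP-cryptate added; 1hr RT; 665/615 nm read.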

[16] = molecular target: D(2) dopamine receptor (Homo sapiens) (UniProt P14416); experiment: Dopamine D2 receptor (DRD2) small molecule agonists, cell-based qHTS assay (AID 1963594); further: nearly all actives have a fitted effect of over 35% in size
Procedure, shortened: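 cAMP accumulation in DRD2-HEK293 cells measured by HTRF after 1 h detection; compounds added 10 min before NKH477 (200nM […]) forskolin-analogue stimulation, 30 min at room temperature, with Ro20-1724 present at 0.1 mM final.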

[17] = molecular target: D(2) dopamine receptor (Homo sapiens) (UniProt P14416); experiment: Dopamine D2 receptor (DRD2) small molecule antagonists, cell-based qHTS assay (AID 1963595; active means well fitted inhibition curve with a large enough effect in the signal ratio in the repeat runs, with a control signal flat; the % refers to the signal ratio)
Procedure, shortened: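 HTRF cAMP read-out at 665 and 620 nm emission (340 nm excitation). Antagonist mode: compounds were tested against 12 nM quinpirole in DRD2-HEK293 cells, with 200 nM NKH477 raising cAMP and 0.1 mM Ro20-1724 blocking its breakdown.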

[18] = molecular target: Beta-2 adrenergic receptor (Homo sapiens) (UniProt P07550); experiment: Adrenergic beta2 receptor (ADRB2) small molecule agonists, cell-based qHTS assay (AID 1963593);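 further: CHO cells stably overexpressing human ADRB2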
Procedure, shortened: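 CHO cells stably over-expressing ADRB2 were plated overnight at 37C, then dosed with compounds plus a stimulation mix containing 100uM IBMX and 25uM Ro-20-1724 for 0.5hr at room temperature. cAMP was measured by HTRF competition, 1hr.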

[19] = p53 small molecule agonists, cell-based qHTS assay (AID 1963582; active means well fitted activation curve with a large enough effect in the signal ratio in the repeat runs, not every such curve was filed as active; the % refers to the signal ratio)
Procedure, shortened: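 Compounds are pin-transferred in DMSO onto p53RE-bla cells and incubated 16 h at 37 C. The B/G FRET beta-lactamase substrate is then applied for 2 h at RT and fluorescence recorded.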

Sequence of Beta-2 adrenergic receptor (Homo sapiens) (P07550 whole entry, looked up): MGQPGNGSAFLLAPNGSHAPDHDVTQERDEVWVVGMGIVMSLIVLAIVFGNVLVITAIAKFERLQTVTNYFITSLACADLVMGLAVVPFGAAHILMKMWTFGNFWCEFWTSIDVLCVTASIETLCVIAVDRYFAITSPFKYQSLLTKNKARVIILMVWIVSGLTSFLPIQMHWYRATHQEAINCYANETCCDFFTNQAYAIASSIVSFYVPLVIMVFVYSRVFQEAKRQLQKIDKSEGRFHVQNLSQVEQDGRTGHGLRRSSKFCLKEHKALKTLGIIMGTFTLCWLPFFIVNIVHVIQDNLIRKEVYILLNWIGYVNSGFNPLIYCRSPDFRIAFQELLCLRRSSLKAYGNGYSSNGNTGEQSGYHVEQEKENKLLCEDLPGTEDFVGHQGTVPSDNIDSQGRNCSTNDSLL
Sequence of Muscarinic acetylcholine receptor M1 (Homo sapiens) (P11229 whole entry, looked up): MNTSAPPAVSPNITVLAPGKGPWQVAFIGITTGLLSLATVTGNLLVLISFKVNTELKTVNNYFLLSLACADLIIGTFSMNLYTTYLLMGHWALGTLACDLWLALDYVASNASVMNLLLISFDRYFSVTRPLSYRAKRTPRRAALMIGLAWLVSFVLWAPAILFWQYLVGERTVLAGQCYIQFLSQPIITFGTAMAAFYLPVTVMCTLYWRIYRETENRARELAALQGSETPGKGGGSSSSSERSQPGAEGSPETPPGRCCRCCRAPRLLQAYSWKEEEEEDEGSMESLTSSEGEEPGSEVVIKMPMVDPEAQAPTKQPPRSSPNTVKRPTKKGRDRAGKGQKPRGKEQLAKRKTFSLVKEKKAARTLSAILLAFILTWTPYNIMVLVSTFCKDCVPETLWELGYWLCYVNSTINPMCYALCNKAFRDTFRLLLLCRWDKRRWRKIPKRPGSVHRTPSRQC
Sequence of D(2) dopamine receptor (Homo sapiens) (P14416 whole entry, looked up): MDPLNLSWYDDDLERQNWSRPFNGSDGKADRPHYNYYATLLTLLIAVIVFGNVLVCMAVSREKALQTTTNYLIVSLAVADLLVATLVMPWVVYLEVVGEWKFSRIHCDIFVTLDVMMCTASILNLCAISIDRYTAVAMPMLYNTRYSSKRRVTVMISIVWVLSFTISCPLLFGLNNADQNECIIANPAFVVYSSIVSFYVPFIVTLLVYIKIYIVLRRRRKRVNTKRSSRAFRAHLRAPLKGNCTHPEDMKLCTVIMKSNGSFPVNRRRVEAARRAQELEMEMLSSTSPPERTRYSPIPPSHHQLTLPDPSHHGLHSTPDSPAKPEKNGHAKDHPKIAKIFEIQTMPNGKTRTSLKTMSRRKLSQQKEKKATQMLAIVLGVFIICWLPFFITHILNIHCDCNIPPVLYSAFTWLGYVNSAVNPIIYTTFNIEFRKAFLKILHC
Sequence of 5-hydroxytryptamine receptor 2A (Homo sapiens) (P28223 whole entry, looked up): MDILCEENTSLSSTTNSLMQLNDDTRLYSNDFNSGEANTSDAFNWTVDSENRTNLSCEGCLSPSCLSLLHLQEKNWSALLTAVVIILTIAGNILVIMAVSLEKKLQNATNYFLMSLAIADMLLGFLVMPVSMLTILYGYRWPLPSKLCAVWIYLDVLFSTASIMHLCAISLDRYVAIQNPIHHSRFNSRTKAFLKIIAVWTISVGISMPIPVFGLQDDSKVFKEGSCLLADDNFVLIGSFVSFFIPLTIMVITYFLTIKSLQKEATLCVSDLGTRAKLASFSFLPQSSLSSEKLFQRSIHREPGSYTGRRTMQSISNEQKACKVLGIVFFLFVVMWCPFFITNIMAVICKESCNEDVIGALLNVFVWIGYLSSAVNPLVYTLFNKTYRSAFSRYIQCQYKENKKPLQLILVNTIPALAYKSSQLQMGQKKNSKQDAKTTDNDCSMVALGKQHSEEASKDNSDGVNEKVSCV
Sequence of Gonadotropin-releasing hormone receptor (Homo sapiens) (P30968 whole entry, looked up): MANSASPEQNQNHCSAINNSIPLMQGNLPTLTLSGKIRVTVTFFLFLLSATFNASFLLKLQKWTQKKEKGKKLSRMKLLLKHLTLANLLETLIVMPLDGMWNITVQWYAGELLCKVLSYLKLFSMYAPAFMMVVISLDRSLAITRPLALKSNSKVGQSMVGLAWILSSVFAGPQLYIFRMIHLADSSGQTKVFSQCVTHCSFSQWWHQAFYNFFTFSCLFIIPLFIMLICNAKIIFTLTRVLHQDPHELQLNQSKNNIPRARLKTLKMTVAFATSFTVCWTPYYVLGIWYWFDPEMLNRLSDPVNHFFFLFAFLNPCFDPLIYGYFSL
Sequence of KiSS-1 receptor (Homo sapiens) (Q969F8 whole entry, looked up): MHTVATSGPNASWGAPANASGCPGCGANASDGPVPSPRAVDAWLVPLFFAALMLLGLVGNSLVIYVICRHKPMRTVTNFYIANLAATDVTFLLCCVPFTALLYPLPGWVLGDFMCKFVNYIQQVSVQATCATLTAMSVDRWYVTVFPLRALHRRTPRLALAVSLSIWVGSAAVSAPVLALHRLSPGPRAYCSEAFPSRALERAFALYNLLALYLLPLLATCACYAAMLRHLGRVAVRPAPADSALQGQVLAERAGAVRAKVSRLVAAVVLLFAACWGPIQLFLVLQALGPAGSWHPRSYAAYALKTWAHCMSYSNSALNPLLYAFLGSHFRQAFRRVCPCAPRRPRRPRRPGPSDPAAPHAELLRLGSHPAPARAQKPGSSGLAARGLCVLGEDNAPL

Row | SMILES | Potency [1] | Potency [2] | Potency [3] | Potency [4] | Potency [5] | Potency [6] | Potency [7] | Potency [8] | Potency [9] | Potency [10] | Potency [11] | Potency [12] | Potency [13] | Potency [14] | Potency [15] | Potency [16] | Potency [17] | Potency [18] | Potency [19]
1 | CCOP(=O)(SC(C)CC)N1CCSC1=O (centres undefined) | inactive | inactive | inactive | inactive | inactive | inactive | inactive | inactive | inactive | inactive | inactive | inactive | inactive | inactive | inactive | inactive | inactive | – | –
2 | C=COC(C)=O | inactive | inactive | inactive | inactive | inactive | inactive | inactive | inactive | inactive | inactive | inactive | inactive | inactive | inactive | inactive | inactive | inactive | – | –
3 | CNC(=O)N(C)c1nc2ccccc2s1 | inactive | inactive | inactive | inactive | inactive | inactive | inactive | inactive | inactive | inactive | inactive | inactive | inactive | inactive | inactive | inactive | inactive | inactive | –
4 | CCCSP(=S)(OCC)Oc1ccc(Cl)cc1Cl (centres undefined) | inactive | 61.1 µM (active) | inactive | inactive | inactive | inactive | inactive | inactive | inactive | inactive | inactive | inactive | inactive | inactive | inactive | inactive | inactive | – | –
5 | Cc1cnc2c(C(=O)O)c(Cl)ccc2c1 | inactive | inactive | inactive | inactive | inactive | inactive | inactive | inactive | inactive | inactive | inactive | inactive | inactive | inactive | inactive | inactive | inactive | inactive | –
6 | CNC(=O)Oc1cccc(N=CN(C)C)c1 | inactive | inactive | inactive | inactive | inactive | inactive | inactive | inactive | – | inactive | inactive | inactive | inactive | inactive | – | inactive | inactive | inactive | inactive
7 | NCCc1cc(O)c(O)cc1O | inactive | inactive | inactive | inactive | inactive | inactive | inactive | inactive | 18.3 µM (active) | 23.9 µM (active) | inactive | inactive | – | inactive | inactive | inactive | inactive | inactive | –
8 | C[C@]12CC[C@@H]3c4ccc(OC(=O)N(CCCl)CCCl)cc4CC[C@H]3[C@@H]1CC[C@@H]2O | inactive | inactive | inactive | inactive | inactive | inactive | inactive | inactive | inactive | inactive | inactive | inactive | inactive | inactive | inactive | inactive | inactive | inactive | –
